Publication PMC12820563, “FoxP3 forms a head-to-head dimer in vivo and stabilizes its multimerization on adjacent microsatellites”
Over roughly 16,000 sequences, “rpm ratio (pull-down/input)” has its median near 0.94; the highest 2% begin near 1.7. Only a selection was taken, and the highest values are over-represented in it overall.

biological target: T1, MBP-FoxP1dN (Mus musculus, UniProt P58462 326-579); assay: PD-seq (MBP pull-down with sequencing); 20 mM Tris-HCl pH 7.5, 100 mM NaCl, 1.5 mM MgCl2, 0.4 uM protein, 0.1 uM dsDNA library, 30 min, room temperature, amylose pull-down; high values mean tight binding; conditions: protein: recombinant; tags: His6-MBP; chain copies: 2; dsDNA, one strand shown
T1 sequence: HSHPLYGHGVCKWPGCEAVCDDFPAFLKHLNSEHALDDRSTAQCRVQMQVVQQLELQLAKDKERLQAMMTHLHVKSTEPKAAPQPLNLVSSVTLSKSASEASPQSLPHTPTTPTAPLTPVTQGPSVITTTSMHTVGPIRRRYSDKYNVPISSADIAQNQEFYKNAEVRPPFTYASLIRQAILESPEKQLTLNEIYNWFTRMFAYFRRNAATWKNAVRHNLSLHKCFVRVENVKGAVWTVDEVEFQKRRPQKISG
In short: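 Binding is reads-per-million enrichment of pull-down over input, with replicates pooled. It comes from 30 min room-temperature incubation in Tris pH 7.5 buffer with NaCl and MgCl2 of 0.4 µM His6-MBP-tagged, N-terminally truncated mouse FoxP3 or FoxP1 fragment from E. coli with 0.1 µM Klenow-filled degenerate double-stranded DNA library, followed by amylose resin capture, three washes and Illumina sequencing of the released DNA.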

Sequence	binding signal
GATGATTGTTCTCCCAGCTGATGAATTTTTGTGTTCGAGTAAACAAATTTTCCTAATCTTTCTGTTCAAGCGCCATCTAC	1.95 RPM ratio (pull-down/input)
GATGATTGTTCTCCCAGCTGATGAATTGTTGAATTCGAGTAAACAAATTTTCCTAATCTTTCTGTTCAAGCGCCATCTAC	1.15 RPM ratio (pull-down/input)
GATGATTGTTCTCCCAGCTGATGAATTAAAAAAATCGAGTAAACAAATTTTCCTAATCTTTCTGTTCAAGCGCCATCTAC	1.04 RPM ratio (pull-down/input)
GATGATTGTTCTCCCAGCTGATGAATTATTTCTTTCGAGTAAACAAATTTTCCTAATCTTTCTGTTCAAGCGCCATCTAC	1.17 RPM ratio (pull-down/input)
GATGATTGTTCTCCCAGCTGATGAATTGTTTGGATCGAGTAAACAAATTTTCCTAATCTTTCTGTTCAAGCGCCATCTAC	1.65 RPM ratio (pull-down/input)
GATGATTGTTCTCCCAGCTGATGAATTTGTATTATCGAGTAAACAAATTTTCCTAATCTTTCTGTTCAAGCGCCATCTAC	2.13 RPM ratio (pull-down/input)
GATGATTGTTCTCCCAGCTGATGAATTGTTATAATCGAGTAAACAAATTTTCCTAATCTTTCTGTTCAAGCGCCATCTAC	1.59 RPM ratio (pull-down/input)
GATGATTGTTCTCCCAGCTGATGAATTAATGTTTTCGAGTAAACAAATTTTCCTAATCTTTCTGTTCAAGCGCCATCTAC	2.45 RPM ratio (pull-down/input)
GATGATTGTTCTCCCAGCTGATGAATTGTTGCATTCGAGTAAACAAATTTTCCTAATCTTTCTGTTCAAGCGCCATCTAC	1.87 RPM ratio (pull-down/input)
GATGATTGTTCTCCCAGCTGATGAATTAAGAGAATCGAGTAAACAAATTTTCCTAATCTTTCTGTTCAAGCGCCATCTAC	0.949 RPM ratio (pull-down/input)
GATGATTGTTCTCCCAGCTGATGAATTGGTGTGGTCGAGTAAACAAATTTTCCTAATCTTTCTGTTCAAGCGCCATCTAC	1.04 RPM ratio (pull-down/input)
GATGATTGTTCTCCCAGCTGATGAATTTGTTGGTTCGAGTAAACAAATTTTCCTAATCTTTCTGTTCAAGCGCCATCTAC	2.02 RPM ratio (pull-down/input)
GATGATTGTTCTCCCAGCTGATGAATTTTGGTATTCGAGTAAACAAATTTTCCTAATCTTTCTGTTCAAGCGCCATCTAC	1.06 RPM ratio (pull-down/input)
GATGATTGTTCTCCCAGCTGATGAATTTCCGGAATCGAGTAAACAAATTTTCCTAATCTTTCTGTTCAAGCGCCATCTAC	0.872 RPM ratio (pull-down/input)
GATGATTGTTCTCCCAGCTGATGAATTTTTTAGATCGAGTAAACAAATTTTCCTAATCTTTCTGTTCAAGCGCCATCTAC	0.923 RPM ratio (pull-down/input)
GATGATTGTTCTCCCAGCTGATGAATTTGAGCTTTCGAGTAAACAAATTTTCCTAATCTTTCTGTTCAAGCGCCATCTAC	0.854 RPM ratio (pull-down/input)
GATGATTGTTCTCCCAGCTGATGAATTGACGCCATCGAGTAAACAAATTTTCCTAATCTTTCTGTTCAAGCGCCATCTAC	1.24 RPM ratio (pull-down/input)
GATGATTGTTCTCCCAGCTGATGAATTTTCTATTTCGAGTAAACAAATTTTCCTAATCTTTCTGTTCAAGCGCCATCTAC	0.975 RPM ratio (pull-down/input)
GATGATTGTTCTCCCAGCTGATGAATTGTGTAAATCGAGTAAACAAATTTTCCTAATCTTTCTGTTCAAGCGCCATCTAC	1.59 RPM ratio (pull-down/input)
GATGATTGTTCTCCCAGCTGATGAATTGTTTTACTCGAGTAAACAAATTTTCCTAATCTTTCTGTTCAAGCGCCATCTAC	1.42 RPM ratio (pull-down/input)

Sequence	binding signal
GATGATTGTTCTCCCAGCTGATGAATTACCGTGCTCGAGTAAACAAATTTTCCTAATCTTTCTGTTCAAGCGCCATCTAC	0.964 RPM ratio (pull-down/input)
GATGATTGTTCTCCCAGCTGATGAATTATAAAAATCGAGTAAACAAATTTTCCTAATCTTTCTGTTCAAGCGCCATCTAC	1.08 RPM ratio (pull-down/input)
GATGATTGTTCTCCCAGCTGATGAATTGAACGTCTCGAGTAAACAAATTTTCCTAATCTTTCTGTTCAAGCGCCATCTAC	0.787 RPM ratio (pull-down/input)
GATGATTGTTCTCCCAGCTGATGAATTTTTTGCGTCGAGTAAACAAATTTTCCTAATCTTTCTGTTCAAGCGCCATCTAC	1.1 RPM ratio (pull-down/input)
GATGATTGTTCTCCCAGCTGATGAATTCGAGTTTTCGAGTAAACAAATTTTCCTAATCTTTCTGTTCAAGCGCCATCTAC	1.08 RPM ratio (pull-down/input)
GATGATTGTTCTCCCAGCTGATGAATTTGTTTGATCGAGTAAACAAATTTTCCTAATCTTTCTGTTCAAGCGCCATCTAC	1.47 RPM ratio (pull-down/input)
GATGATTGTTCTCCCAGCTGATGAATTTTAGGTGTCGAGTAAACAAATTTTCCTAATCTTTCTGTTCAAGCGCCATCTAC	0.902 RPM ratio (pull-down/input)
GATGATTGTTCTCCCAGCTGATGAATTGTTGTTCTCGAGTAAACAAATTTTCCTAATCTTTCTGTTCAAGCGCCATCTAC	2.58 RPM ratio (pull-down/input)
GATGATTGTTCTCCCAGCTGATGAATTCATCTTATCGAGTAAACAAATTTTCCTAATCTTTCTGTTCAAGCGCCATCTAC	0.961 RPM ratio (pull-down/input)
GATGATTGTTCTCCCAGCTGATGAATTTGTATATTCGAGTAAACAAATTTTCCTAATCTTTCTGTTCAAGCGCCATCTAC	1.71 RPM ratio (pull-down/input)
GATGATTGTTCTCCCAGCTGATGAATTCTTCGTGTCGAGTAAACAAATTTTCCTAATCTTTCTGTTCAAGCGCCATCTAC	0.867 RPM ratio (pull-down/input)
GATGATTGTTCTCCCAGCTGATGAATTGACGTAATCGAGTAAACAAATTTTCCTAATCTTTCTGTTCAAGCGCCATCTAC	1.75 RPM ratio (pull-down/input)
GATGATTGTTCTCCCAGCTGATGAATTATTGTGTTCGAGTAAACAAATTTTCCTAATCTTTCTGTTCAAGCGCCATCTAC	2.1 RPM ratio (pull-down/input)
GATGATTGTTCTCCCAGCTGATGAATTTTTGCTATCGAGTAAACAAATTTTCCTAATCTTTCTGTTCAAGCGCCATCTAC	1.21 RPM ratio (pull-down/input)
GATGATTGTTCTCCCAGCTGATGAATTCTAAAAATCGAGTAAACAAATTTTCCTAATCTTTCTGTTCAAGCGCCATCTAC	0.995 RPM ratio (pull-down/input)
GATGATTGTTCTCCCAGCTGATGAATTTAGTAAATCGAGTAAACAAATTTTCCTAATCTTTCTGTTCAAGCGCCATCTAC	1.58 RPM ratio (pull-down/input)
GATGATTGTTCTCCCAGCTGATGAATTGTTCCTGTCGAGTAAACAAATTTTCCTAATCTTTCTGTTCAAGCGCCATCTAC	0.999 RPM ratio (pull-down/input)
GATGATTGTTCTCCCAGCTGATGAATTATTTCTATCGAGTAAACAAATTTTCCTAATCTTTCTGTTCAAGCGCCATCTAC	1.13 RPM ratio (pull-down/input)
GATGATTGTTCTCCCAGCTGATGAATTATTGCTATCGAGTAAACAAATTTTCCTAATCTTTCTGTTCAAGCGCCATCTAC	1.3 RPM ratio (pull-down/input)
GATGATTGTTCTCCCAGCTGATGAATTTGTTTGTTCGAGTAAACAAATTTTCCTAATCTTTCTGTTCAAGCGCCATCTAC	2.73 RPM ratio (pull-down/input)
